An excerpt weighted towards active compounds, which were near 10% of everything screened.
MCF10A rereplic: DNA re-replication induction in MCF 10a cells | AID 624296 | Potency, µM (highest dose often 46.1 µM), without a hit: top-dose activity, positive = re-replication, actives largely listed as activators | MCF 10A DNA re-replication, Hoechst nuclear intensity, 48 h | 2.9% of 350,000 active; also: % of control where 0% means no effect; nearly all actives have a fitted effect of over 50% in size
VP16 counter: Gal4-VP16 reporter inhibition counter-screen; Drosophila S2 Gal4-VP16 UAS-luciferase, luminescence, 20 h; AID 2546; 3.5% of 310,000 active; Potency, µM (titrated, usually from 53.6 µM), for inactives: at the top dose activity, negative = inhibition, actives largely listed as inhibitors;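 also: Gal4-VP16 expression switched on by copper sulfate through the metallothionein promoter; % is scaled to controls: 0 for no effect and ±100 for the full control effect; nearly all actives have a fitted effect of over 50% in size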
SW480 rerep: DNA re-replication induction in SW480 cells. Potency, µM (highest dose often 46.1 µM), for the others: at the highest dose re-replication activation, hits mostly activators. SW480 DNA re-replication, Hoechst DNA content imaging, 48 h. 1.8% of 340,000 active; also: % of control where 0% means no effect; nearly all actives have a fitted effect of over 55% in size
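Per well, 250 cells were exposed to pinned compound for 48 hr. Nuclear DNA was visualised with Hoechst (40 min, 37 C) and total object intensity recorded by fluorescence scanning.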
RORg inh: inhibitors of mouse ROR gamma transcriptional activity. P51450. Drosophila S2 Gal4-RORgamma UAS-luciferase reporter, 20 h. Potency, µM (top dose mostly 53.6 µM), inactives show at the top dose activity change, negative = inhibition, usual class: inhibitors. 5.4% of 310,000 active. AID 2551; also: % is scaled to controls: 0 for no effect and ±100 for the full control effect; nearly all actives have a fitted effect of over 60% in size
Target sequence (P51450 whole entry, looked up, the tested form may be a part): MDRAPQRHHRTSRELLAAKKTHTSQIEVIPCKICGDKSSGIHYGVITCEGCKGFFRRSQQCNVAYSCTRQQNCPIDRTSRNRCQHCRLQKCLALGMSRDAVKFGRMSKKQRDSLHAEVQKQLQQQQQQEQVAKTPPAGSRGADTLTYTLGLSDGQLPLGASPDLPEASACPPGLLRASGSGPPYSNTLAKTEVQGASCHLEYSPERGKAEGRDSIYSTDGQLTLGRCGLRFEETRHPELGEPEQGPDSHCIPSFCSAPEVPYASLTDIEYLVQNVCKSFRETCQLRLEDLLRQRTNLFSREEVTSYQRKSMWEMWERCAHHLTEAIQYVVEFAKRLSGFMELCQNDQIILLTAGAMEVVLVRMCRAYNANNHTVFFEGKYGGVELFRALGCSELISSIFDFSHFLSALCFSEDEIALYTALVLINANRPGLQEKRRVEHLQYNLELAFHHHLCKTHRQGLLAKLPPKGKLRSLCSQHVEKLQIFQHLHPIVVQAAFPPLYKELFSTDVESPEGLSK
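Schneider cells (Drosophila), stable Gal4 DBD–ROR gamma + UAS-luc; 1 hr cmpd preincubation; Cu2+ induction 700 uM final; 20 hr ambient; luminescence.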
KB-3-1 cytotox: kills parental KB-3-1 adenocarcinoma cells; Potency, µM (highest dose often 46.1 µM), hits mostly cytotoxic; KB-3-1 viability, CellTiter-Glo ATP luminescence, 72 h; 1.4% of 400,000 active; also: % is scaled to controls: 0 for no effect and ±100 for the full control effect; nearly all actives have a fitted effect of over 60% in size
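Here the drug-naive KB-3-1 line serves as comparator for MDR sub-line selectivity; cells received compound titrations, 72 h at 37 °C, then CellTiter-Glo readout.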
KB-V1 cytotox: kills drug-selected multidrug resistant KB-V1 cells | Potency, µM (titrated, usually from 46.1 µM), most hits filed as cytotoxic | 3.4% of 400,000 active | KB-V1 MDR cells viability, CellTiter-Glo, 72 h; also: % is scaled to controls: 0 for no effect and ±100 for the full control effect; nearly all actives have a fitted effect of over 60% in size
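KB-V1 cells (P-gp-expressing MDR subline of KB-3-1) in phenol-red-free DMEM with 10% FBS were exposed to library compounds over a concentration series for 72 h at 37 degrees C. Viability read by CellTiter-Glo luminescence; concentration-effect curves fitted after normalization.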
* hit, by the source's call; i = inactive; ? = inconclusive; . = no result shown; ! = not active in a repeat; [ ] = another dose, or the depositor's remark. Calls follow the shape of the dose curve; as a rule, active = well fitted curve in the direction sought with a large enough effect; inconclusive = small, poorly fitted or top-dose-only effect, or another doubt; inactive = no such curve, though single readings can be large; an effect the other way counts as inactive or inconclusive. Potency is read from the fitted curve at half-maximal effect.

SMILES | MCF10A rereplic | VP16 counter | SW480 rerep | RORg inh | KB-3-1 cytotox | KB-V1 cytotox
O=C1CS/C(=C/C(=O)c2cccc(Cl)c2)N1 | -6% | ? | -495%[1.84 µM] | 5.6µM* | i | i
COc1ccccc1Nc1ccc(NC(=O)c2cccc([N+](=O)[O-])c2C)cc1 | -1% | 14% | 38% | -7% | 18µM* | ?
CCCC(=O)Nc1cc(C)c2c(=O)oc3ccccc3c2n1 | 10% | 0% | -16% | -6% | i | 18µM*
Cc1noc(C)c1-c1nccc(NCc2cccs2)n1 | . | 23% | . | 31% | . | .
CN(C(=O)CSC1=Nc2ccccc2C2=NC(c3ccccc3)C(=O)N12)C1CCCCC1 (stereo unspecified) | ? | -4% | 10% | 15% | i | 5.2µM*
Cc1ccccc1C(=O)Nc1ccc2c(c1)OCCO2 | 2% | ? | 1% | 8.9µM* | i | i
CCOC(=O)c1cnc(-n2nc(C)cc2C)nc1N1CCOCC1 | -1% | 11µM* | -5% | 10% | i | ?
CC(Oc1cccc(Cl)c1)C(=O)Nc1ccc(S(=O)(=O)N(C)C2CCN(C)CC2)cc1 (stereo unspecified) | ? | . | 13% | . | i | 23µM*
CC(=O)NC(c1ccc2ccccc2c1)c1ccc2cccnc2c1O (stereo unspecified) | ? | 1.6µM* | ? | 5µM* | ? | ?
O=c1c(Cl)c(NCCCO)cnn1-c1nc2ccccc2[nH]1 | 2.9µM* | 3.5µM* | ? | 5µM* | ? | i
CC(=O)OCC1OC(C#Cc2ccc(C)cc2C)C=CC1OC(C)=O (stereo unspecified) | . | 4%[10 µM] | . | 21%[10 µM] | . | .
CSc1ccccc1NC(=O)CN1CCN(S(=O)(=O)c2ccccc2[N+](=O)[O-])CC1 | 21% | . | -7% | . | i | 3.7µM*
Cc1ccc(-c2cc3ncc(C(=O)c4cc([N+](=O)[O-])ccc4O)cn3n2)cc1 | . | . | . | . | 16µM* | i
CC(C)C[C@@H]1CN(CCCC[C@H]2CNC(=O)C(=O)N2CCC2CCCCC2)C(=O)C(=O)N1Cc1ccccc1 | . | . | . | . | i | i
N#Cc1ccccc1NC(=O)CSc1nnc(-c2ccccc2O)n1-c1ccccc1 | 28% | ? | ? | 13µM* | ? | ?
COC(=O)c1cc(C)ccc1/C=C1/Cc2c(C)cc(C)cc2C1=O | 3% | . | 27% | . | i | 16µM*
COc1ccccc1C(=O)Nc1ccccc1N1CCOCC1 | -5% | 10% | -7% | -14% | i | i
CC(OC(=O)CCN=C1NS(=O)(=O)c2ccccc21)C(=O)Nc1ccc(F)c(F)c1F (stereo unspecified) | -5% | . | 20% | . | i | ?
CCOC(=O)/C=C(\C)Sc1cc(=O)oc2ccccc12 | ? | 24% | ? | 2% | ? | ?
CCOc1ccc(C(C)=O)cc1N1C(=O)C2C(C1=O)C1C=CC2C12CC2 (stereo unspecified) | -3% | -10% | 0% | 20% | i | ?
O=C(CSC1=Nc2ccccc2C2=NC(c3ccccc3)C(=O)N12)NC1CCCCC1 (stereo unspecified) | ? | -4% | -1% | -11% | i | i
Cc1cccc(NC(=S)NCCC(c2ccccc2)c2ccccc2)c1 | ? | 7.1µM* | 9% | 4µM* | i | ?
CC(Oc1ccc(Cl)cc1Cl)C(=O)NC1=NN(c2ccccc2)C(=O)C1 (stereo unspecified) | 18µM* | -11% | -3% | ? | i | i
Cc1ccc(C(=O)/C=C/Nc2ccccc2C(N)=O)cc1 | 2% | 2.8µM* | -1% | 0.5µM* | ? | i
COc1ccc(S(=O)(=O)n2nc(OCc3cccs3)cc2N)cc1 | 12% | ? | -14% | ? | i | 21µM*
SMILES | MCF10A rereplic | VP16 counter | SW480 rerep | RORg inh | KB-3-1 cytotox | KB-V1 cytotox
COCCCNC(=O)c1c(N)n(/N=C/c2cccs2)c2nc3ccccc3nc12 | ? | -10% | 7.3µM* | -29% | i | i
COc1ccc(-c2nc3nc(C)cc(N4CCN(c5cccc(C(F)(F)F)c5)CC4)n3n2)cc1 | . | . | . | . | i | i
COc1cccc2c1C(=O)c1c(O)c3c(c(O)c1C2=O)C[C@@](O)(C(C)=O)C[C@@H]3O[C@H]1C[C@H](N)[C@H](O)[C@H](C)O1 | 13% | 6.3µM*! | -4% | 2.5µM* | 0.013µM* | ?
COc1cc(C2C3=C(COC3=O)Oc3cc4c(cc32)OCO4)ccc1O (stereo unspecified) | ? | . | 1.8µM* | . | 3.7µM* | 4.6µM*
COc1ccc2c(CNCc3cccs3)c(C(=O)O)n(Cc3cccc(F)c3)c2c1 | . | . | . | . | i | i
Cc1ccc(C2C=C(c3ccccc3OC(F)F)Nc3ncnn32)cc1 (stereo unspecified) | 14% | -4% | -206% | -29% | ? | 21µM*
COc1ccc(C(=O)OC(C)CN2CCOCC2)cc1 (stereo unspecified) | -4% | 26% | -16% | 13% | i | i
O=C(Nc1nnc(C2CC2)s1)C1Cc2ccccc2CN1S(=O)(=O)c1cccs1 (stereo unspecified) | ? | ? | -2% | 1.4µM* | i | i
CCCC(=O)OCc1cnc(C)c2oc(=O)c(C(=O)Nc3cccc(C(F)(F)F)c3)cc12 | . | . | . | . | i | i
CCC(NC(=S)NCc1ccc(F)cc1)c1ccc(C)cc1 (stereo unspecified) | 22% | 3.2µM* | ? | 2.8µM* | ? | ?
CSc1ncnc2c1cnn2-c1ccc(C)cc1C | 0% | 2% | -1% | 26% | i | i
CCN(CC)c1ccc(/C=C(\C#N)C(N)=O)cc1 | 0% | 9% | 1% | -17% | i | i
COc1ccccc1Nc1nnc(SCC(=O)NC(=O)Nc2ccc3c(c2)OCCO3)s1 | 21µM* | -4% | 17% | -11%[10 µM] | i | i
COc1ccc(-c2csc(C(NC(C)=O)c3cccc(F)c3)n2)cc1 (stereo unspecified) | . | . | . | . | i | ?
O=C(NCCN1CCOCC1)c1c(O)nc2ccccn2c1=O | -1% | -1% | 5% | -25% | i | i
Cc1ccc2c(c1)-c1nc3ccccc3cc1C2=NC1CCCCC1 | ? | ? | . | -2% | i | ?
Cc1csc(NC(=O)CCn2c(=O)sc3ccccc32)n1 | ? | 23% | -9% | 25% | i | 23µM*
Cc1ccc(OCC(=O)Nc2ccccc2N2CCOCC2)c(C)c1 | 20% | -15% | 7% | ? | i | i
COc1cccc(-n2c(SCC(=O)NCc3cccs3)nc3ccccc3c2=O)c1 | ? | 7% | 20% | ? | i | i
COC(=O)c1ccc(CSCc2ccc(C(=O)OC)o2)o1 | 10% | -5% | 7% | 16% | i | i
COc1ccc(-c2cc(C(=O)Nc3cccnc3)no2)cc1OC | 3% | 7% | -58% | 0% | i | ?
Cn1nc(-c2ccc(NCCO)c([N+](=O)[O-])c2)c2ccccc2c1=O | -16% | -4% | 4% | -29% | ? | i
